Measurements reported in article PMC7862700, “An all-to-all approach to the identification of sequence-specific readers for epigenetic DNA modifications on cytosine”.

Key:
Test in all cases: DAPPL (digital affinity profiling via proximity ligation, sequencing); 10 mM Tris-HCl pH 7.5, 50 mM NaCl, 1 mM DTT, 4% glycerol, room temperature, 30 min; GST-TFs on glutathione beads, 16-mer random dsDNA library, 0.1% formaldehyde crosslink after washing; high values mean tight binding
Conditions in all cases: protein: recombinant; tags: N-terminal GST; dsDNA, one strand shown
ELK4 = target: T1, ELK4 (Homo sapiens, UniProt P28324-2 1-405)
T1 sequence: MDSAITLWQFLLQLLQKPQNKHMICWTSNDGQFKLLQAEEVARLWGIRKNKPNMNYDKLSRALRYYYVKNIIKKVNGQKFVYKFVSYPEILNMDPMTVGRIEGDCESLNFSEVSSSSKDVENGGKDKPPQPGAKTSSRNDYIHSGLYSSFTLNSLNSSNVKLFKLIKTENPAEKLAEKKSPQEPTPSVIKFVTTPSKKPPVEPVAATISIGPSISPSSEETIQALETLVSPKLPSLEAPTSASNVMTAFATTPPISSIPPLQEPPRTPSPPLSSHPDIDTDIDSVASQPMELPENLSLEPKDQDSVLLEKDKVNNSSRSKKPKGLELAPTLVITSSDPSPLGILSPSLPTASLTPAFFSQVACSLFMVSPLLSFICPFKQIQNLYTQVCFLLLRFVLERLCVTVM
In short: (§1)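 After expression in yeast as GST fusions, human transcription factors were bound to glutathione beads, DNA-barcoded and mixed with a tag-only sample. The pools were incubated with 200 nmole of a 16-mer random double-stranded DNA library in Tris/NaCl/DTT/glycerol buffer (30 min, room temperature), washed and crosslinked with 0.1% formaldehyde. Proximity ligation with BsaI/T4 ligase ran for 1 h at 37 °C, before PCR amplification and sequencing on an Illumina NextSeq500. Binding signal is a hexamer's read frequency for a factor divided by its frequency for the tag-only sample.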

ELF3 = target: T2, ELF3 (Homo sapiens, UniProt P78545 1-371)
T2 sequence: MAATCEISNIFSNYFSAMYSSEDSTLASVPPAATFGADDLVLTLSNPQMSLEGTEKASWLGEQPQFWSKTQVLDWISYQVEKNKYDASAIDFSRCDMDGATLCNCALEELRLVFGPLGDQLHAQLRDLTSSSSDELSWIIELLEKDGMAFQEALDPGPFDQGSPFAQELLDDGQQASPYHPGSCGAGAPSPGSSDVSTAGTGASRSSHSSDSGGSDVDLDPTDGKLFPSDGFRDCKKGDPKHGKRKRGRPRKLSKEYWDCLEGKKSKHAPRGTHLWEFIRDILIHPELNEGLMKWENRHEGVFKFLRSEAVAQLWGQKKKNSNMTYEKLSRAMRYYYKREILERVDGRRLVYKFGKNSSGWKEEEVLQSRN
In short: as §1

ETV1 = ETV1 (Homo sapiens, UniProt P50549 1-477)
In short: as §1

ERF = target: T3, ERF (Homo sapiens, UniProt P50548 1-548)
T3 sequence: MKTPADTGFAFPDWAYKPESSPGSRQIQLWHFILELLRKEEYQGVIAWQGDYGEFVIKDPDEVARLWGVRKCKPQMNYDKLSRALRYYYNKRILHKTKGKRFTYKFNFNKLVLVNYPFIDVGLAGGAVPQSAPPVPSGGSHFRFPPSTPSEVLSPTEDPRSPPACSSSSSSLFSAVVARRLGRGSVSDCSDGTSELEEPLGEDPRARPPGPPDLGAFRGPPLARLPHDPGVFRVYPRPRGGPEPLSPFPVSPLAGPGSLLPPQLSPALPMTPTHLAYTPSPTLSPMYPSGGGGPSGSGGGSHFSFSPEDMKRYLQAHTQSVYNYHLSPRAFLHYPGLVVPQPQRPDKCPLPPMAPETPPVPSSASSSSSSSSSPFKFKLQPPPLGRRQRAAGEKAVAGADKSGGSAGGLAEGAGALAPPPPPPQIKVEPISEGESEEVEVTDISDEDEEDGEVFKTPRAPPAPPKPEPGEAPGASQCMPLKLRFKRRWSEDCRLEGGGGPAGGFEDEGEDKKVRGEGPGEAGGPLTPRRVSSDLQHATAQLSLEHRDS
In short: as §1

ETV3L = target: T4, ETV3L (Homo sapiens, UniProt Q6ZN32 1-361)
T4 sequence: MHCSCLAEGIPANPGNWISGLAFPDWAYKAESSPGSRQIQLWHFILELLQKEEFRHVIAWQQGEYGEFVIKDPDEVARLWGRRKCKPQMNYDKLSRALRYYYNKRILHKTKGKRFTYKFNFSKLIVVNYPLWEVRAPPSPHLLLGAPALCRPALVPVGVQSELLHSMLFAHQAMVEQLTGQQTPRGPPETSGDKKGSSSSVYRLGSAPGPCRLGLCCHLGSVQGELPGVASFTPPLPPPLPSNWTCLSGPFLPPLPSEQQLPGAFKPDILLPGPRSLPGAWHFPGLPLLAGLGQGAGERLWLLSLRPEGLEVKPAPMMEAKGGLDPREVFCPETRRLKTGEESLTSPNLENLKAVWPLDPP
In short: as §1

ETS2 = target: T5, ETS2 (Homo sapiens, UniProt P15036 1-469)
T5 sequence: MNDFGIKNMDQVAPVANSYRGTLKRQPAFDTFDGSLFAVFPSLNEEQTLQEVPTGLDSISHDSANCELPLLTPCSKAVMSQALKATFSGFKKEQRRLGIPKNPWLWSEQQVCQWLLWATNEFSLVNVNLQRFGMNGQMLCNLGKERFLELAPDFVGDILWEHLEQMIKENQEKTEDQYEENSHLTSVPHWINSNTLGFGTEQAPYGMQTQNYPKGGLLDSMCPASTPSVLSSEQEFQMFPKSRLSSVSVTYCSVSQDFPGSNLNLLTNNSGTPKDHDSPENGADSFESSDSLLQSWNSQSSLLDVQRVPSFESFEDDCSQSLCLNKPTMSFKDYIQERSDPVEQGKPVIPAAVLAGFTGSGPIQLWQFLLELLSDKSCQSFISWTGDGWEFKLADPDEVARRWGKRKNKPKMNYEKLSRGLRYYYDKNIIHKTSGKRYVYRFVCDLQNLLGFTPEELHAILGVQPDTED
In short: as §1

SPDEF = target: T6, SPDEF (Homo sapiens, UniProt O95238 1-335)
T6 sequence: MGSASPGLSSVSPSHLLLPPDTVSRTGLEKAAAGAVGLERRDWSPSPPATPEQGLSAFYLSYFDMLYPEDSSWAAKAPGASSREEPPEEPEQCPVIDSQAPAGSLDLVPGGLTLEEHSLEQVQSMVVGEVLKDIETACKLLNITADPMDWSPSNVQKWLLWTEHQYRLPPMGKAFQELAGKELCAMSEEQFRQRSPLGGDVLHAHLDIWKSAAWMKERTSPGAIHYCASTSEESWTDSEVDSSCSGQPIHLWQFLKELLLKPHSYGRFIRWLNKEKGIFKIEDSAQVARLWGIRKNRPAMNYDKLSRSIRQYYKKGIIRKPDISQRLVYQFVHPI
In short: as §1

ETV7 = target: T7, ETV7 (Homo sapiens, UniProt Q9Y603 1-341)
T7 sequence: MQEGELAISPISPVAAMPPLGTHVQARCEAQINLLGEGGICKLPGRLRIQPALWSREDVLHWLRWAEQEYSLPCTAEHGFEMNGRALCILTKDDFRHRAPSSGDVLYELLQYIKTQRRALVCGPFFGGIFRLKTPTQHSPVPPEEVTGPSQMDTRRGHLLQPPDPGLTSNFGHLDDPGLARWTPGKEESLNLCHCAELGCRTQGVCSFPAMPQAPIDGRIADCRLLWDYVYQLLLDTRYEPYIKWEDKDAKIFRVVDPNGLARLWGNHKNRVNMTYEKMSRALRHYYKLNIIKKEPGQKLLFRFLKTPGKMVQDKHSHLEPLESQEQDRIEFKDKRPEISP
In short: as §1

ETV3 = target: T8, ETV3 (Homo sapiens, UniProt P41162-2 1-143)
T8 sequence: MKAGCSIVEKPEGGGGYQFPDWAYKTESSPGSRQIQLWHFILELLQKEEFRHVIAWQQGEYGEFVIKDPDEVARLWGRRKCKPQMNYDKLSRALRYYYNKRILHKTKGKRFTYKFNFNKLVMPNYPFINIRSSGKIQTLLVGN
In short: as §1

ETV6 = ETV6 (Homo sapiens, UniProt P41212 1-452)
In short: as §1

ETV6, sequence (P41212 whole entry): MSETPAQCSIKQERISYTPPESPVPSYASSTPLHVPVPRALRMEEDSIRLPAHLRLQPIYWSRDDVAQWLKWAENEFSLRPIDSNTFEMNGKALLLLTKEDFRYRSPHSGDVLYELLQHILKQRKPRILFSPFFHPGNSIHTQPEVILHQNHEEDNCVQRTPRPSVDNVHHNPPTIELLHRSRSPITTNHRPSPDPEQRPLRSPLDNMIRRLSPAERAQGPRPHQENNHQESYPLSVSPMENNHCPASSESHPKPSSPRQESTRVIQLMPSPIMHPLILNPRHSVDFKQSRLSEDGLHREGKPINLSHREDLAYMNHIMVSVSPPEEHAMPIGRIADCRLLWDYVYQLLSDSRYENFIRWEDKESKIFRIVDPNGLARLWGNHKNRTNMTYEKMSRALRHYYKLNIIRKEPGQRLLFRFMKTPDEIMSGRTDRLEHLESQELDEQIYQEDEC
ETV1, sequence (P50549 whole entry): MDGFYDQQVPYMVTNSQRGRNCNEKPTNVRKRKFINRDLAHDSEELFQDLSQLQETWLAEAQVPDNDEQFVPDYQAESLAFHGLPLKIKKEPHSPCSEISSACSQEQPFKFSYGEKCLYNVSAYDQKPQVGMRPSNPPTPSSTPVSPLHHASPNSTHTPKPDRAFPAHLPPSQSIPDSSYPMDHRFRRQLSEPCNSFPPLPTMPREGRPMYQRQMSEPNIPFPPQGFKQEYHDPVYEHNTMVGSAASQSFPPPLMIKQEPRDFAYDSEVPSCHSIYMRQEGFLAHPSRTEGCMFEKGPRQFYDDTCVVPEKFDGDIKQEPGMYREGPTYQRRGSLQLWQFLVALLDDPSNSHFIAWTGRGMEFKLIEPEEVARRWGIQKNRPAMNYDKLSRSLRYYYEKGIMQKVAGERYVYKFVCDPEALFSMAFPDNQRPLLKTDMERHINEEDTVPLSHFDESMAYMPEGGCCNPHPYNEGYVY

CACAGC
binding signal (ELK4): 1.04 fold enrichment (6-mer frequency, TF over GST control) | binding signal (ELF3): 1.04 fold enrichment (6-mer frequency, TF over GST control) | binding signal (ETV1): 1.1 fold enrichment (6-mer frequency, TF over GST control) | binding signal (ERF): 1.07 fold enrichment (6-mer frequency, TF over GST control) | binding signal (ETV3L): 1.17 fold enrichment (6-mer frequency, TF over GST control) | binding signal (ETS2): 1.01 fold enrichment (6-mer frequency, TF over GST control) | binding signal (SPDEF): 1.03 fold enrichment (6-mer frequency, TF over GST control) | binding signal (ETV7): 1.12 fold enrichment (6-mer frequency, TF over GST control) | binding signal (ETV3): 1.05 fold enrichment (6-mer frequency, TF over GST control) | binding signal (ETV6): 1.01 fold enrichment (6-mer frequency, TF over GST control)
